D1 PAM: potentiators of human D1 dopamine receptor. P21728. potentiation, % at 10 µM. 0.036% of 360,000 active. HEK293 TREx D1 cells, calcium flux, dopamine EC20 potentiation. AID 504651; in the data active = potentiation above about 30%
TRHR enhancer: TRH receptor (human) allosteric enhancement. TRHR cells, fluo-8 calcium fluorescence, EC20 TRH enhancement. enhancement, % at 2 µM. 0.66% of 360,000 active; in the data active = enhancement above about 30%
Target sequence (P34981 whole entry, looked up): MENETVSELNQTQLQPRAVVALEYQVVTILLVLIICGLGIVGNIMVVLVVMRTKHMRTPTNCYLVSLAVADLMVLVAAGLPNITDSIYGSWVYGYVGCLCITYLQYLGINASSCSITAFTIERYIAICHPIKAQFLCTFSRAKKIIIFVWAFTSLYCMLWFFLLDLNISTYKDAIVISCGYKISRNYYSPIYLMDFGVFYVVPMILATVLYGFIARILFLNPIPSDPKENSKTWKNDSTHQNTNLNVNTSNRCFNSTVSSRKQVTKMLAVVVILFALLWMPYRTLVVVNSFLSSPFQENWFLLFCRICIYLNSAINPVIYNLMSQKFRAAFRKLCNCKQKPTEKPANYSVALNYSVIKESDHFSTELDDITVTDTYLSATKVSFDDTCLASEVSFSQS
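Enhancer read-out: after compound pinning and an initial kinetic agonist-mode read, an EC20 of TRH (10 nM final) was injected and fluo-8 calcium signal (Ex 480/Em 530) followed at 1 s/cycle for 100 cycles in TRHR-expressing cells.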
D1 ag: human D1 receptor agonism. activation, % at 2 µM. HEK293 T-REx D1 cells, calcium flux, agonist mode. 1% of 360,000 active
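Tetracycline-induced HEK293 TREx D1 cells, force-coupled to calcium signalling, were dye-loaded with a no-wash calcium kit. Compound was pin-added after a 10 s baseline. Fluorescence was read kinetically at 1 cycle/s for 180 s, with calcium rises flagged as agonism.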
TRHR agonist: agonists of human TRH receptor | AID 493084 | 0.18% of 360,000 active | P34981 | activation, % at 2 µM | TRHR cells, calcium flux fluo-8, FDSS agonist mode
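Agonist-mode FDSS calcium read (Ex 480/Em 530, 1 s cycles) in 1536-well TRHR cells with fluo-8 dye, after 10-cycle baseline and 23 nL compound addition; TRH at EC20 (10 nM final) added afterwards for the enhancer phase.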
D1 antag: antagonists of human D1 dopamine receptor | P21728 | HEK293 TREx D1 cells, calcium flux, dopamine EC80; stronger effect = lower value | activity change, negative = inhibition, % at 10 µM | 3.2% of 360,000 active | AID 504652; in the data active = activity change below about -30%
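Tetracycline-induced HEK293 T-REx cells with force-coupled D1 receptor were loaded with a no-wash calcium dye. Compound was added after a 10 s baseline and read kinetically for 180 s; EC80 dopamine was then added and calcium flux followed another 180 s.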
A number is an active result; ! = not active in a repeat. Shown are actives, neighbours in structure and some others; about 4.7% of the full set was active somewhere. Rule as the data show it, unless noted: active = activation above about 30%; inactive = the rest.

COc1ccc(C)cc1N/C(N)=N/c1nc(C)cc(C)n1 was read as D1 PAM inactive, TRHR enhancer inactive, D1 ag inactive, TRHR agonist inactive and D1 antag -75.
For COc1ccc(NC(=S)NC2CC3CCC(C2)N3Cc2ccco2)cc1 (stereo not drawn) the results were D1 PAM inactive, TRHR enhancer inactive, D1 ag inactive, TRHR agonist inactive and D1 antag -64.
Screening CC1CCN(C(=O)CSc2nnc(CNC(=O)c3ccc(S(=O)(=O)N(C)C)cc3)o2)CC1 returned D1 PAM inactive, TRHR enhancer inactive, D1 ag inactive, TRHR agonist inactive and D1 antag -45.
For CCOC(=O)C1CSC(CC(=O)Nc2ccc(OC(F)(F)F)cc2)C(=O)N1 (stereo not drawn) the results were D1 PAM inactive, TRHR enhancer inactive, D1 ag inactive, TRHR agonist inactive and D1 antag -32.
Cc1ccc(S(=O)(=O)N2CCN(C(=O)C3CCCO3)CC2)cc1 (stereo not drawn) was read as D1 PAM inactive, TRHR enhancer inactive, D1 ag inactive, TRHR agonist inactive and D1 antag inactive.
`Fc1ccccc1Nc1n[nH]c(=S)s1` gave D1 PAM inactive, TRHR enhancer inactive, D1 ag inactive, TRHR agonist inactive and D1 antag inactive.
Screening O=C(Nc1ccc(F)cc1F)Nc1csc2ccccc12 returned D1 PAM inactive, TRHR enhancer inactive, D1 ag inactive, TRHR agonist inactive and D1 antag -33.
`CC(C)(C)NC(=O)CSc1nc(-c2ccc(F)cc2)cs1` gave D1 PAM inactive, TRHR enhancer inactive, D1 ag inactive, TRHR agonist inactive and D1 antag inactive.
CCN(CC)c1nn2c(=O)c(C(=O)NCc3cccc(C)c3)cnc2s1 was read as D1 PAM inactive, TRHR enhancer inactive, D1 ag inactive, TRHR agonist inactive and D1 antag inactive.
`COc1ccc(C2=NCCc3cc(OC)c(OC)cc32)cc1OC` gave D1 PAM inactive, TRHR enhancer inactive, D1 ag inactive, TRHR agonist inactive and D1 antag inactive.
Screening COc1ccc(NC(=O)C(C)Oc2ccc(/C(C)=N\O)cc2)cc1 (stereo not drawn) returned D1 PAM inactive, TRHR enhancer inactive, D1 ag 51.3, TRHR agonist inactive and D1 antag inactive.
For Cc1nn(C)c(C(=O)NNC(=O)Nc2cccc(C(F)(F)F)c2)c1Cl the results were D1 PAM inactive, TRHR enhancer inactive, D1 ag inactive, TRHR agonist inactive and D1 antag -30.
For Clc1ccc(Nc2c(-c3ccccc3Cl)nc3ccc(Cl)cn23)cc1 the results were D1 PAM inactive, TRHR enhancer inactive, D1 ag inactive, TRHR agonist inactive and D1 antag -40.7.
`CCc1nc2ccc(C(=O)NCCc3ccc(OC)cc3OC)cc2nc1CC` gave D1 PAM inactive, TRHR enhancer inactive, D1 ag inactive, TRHR agonist inactive and D1 antag inactive.
For O=[N+]([O-])c1ccc(O)c(-c2cc(C(F)(F)F)nc(-c3ccccc3)n2)c1 the results were D1 PAM inactive, TRHR enhancer inactive, D1 ag 36, TRHR agonist inactive and D1 antag -48.
Cc1ccc(C)c(NC(=O)c2nnn(Cc3ccc(F)cc3Cl)c2N)c1 was read as D1 PAM inactive, TRHR enhancer inactive, D1 ag 78.6, TRHR agonist inactive and D1 antag -31.9.
COc1ccc(NC(=O)Cn2c(=O)n(-c3cccc(C(F)(F)F)c3)c(=O)c3sccc32)cc1 was read as D1 PAM inactive, TRHR enhancer inactive, D1 ag inactive, TRHR agonist inactive and D1 antag inactive.
Screening CN(CC(=O)NCc1ccccc1Cl)S(=O)(=O)c1ccc2c(c1)c(=O)n(C)c(=O)n2C returned D1 PAM inactive, TRHR enhancer inactive, D1 ag inactive, TRHR agonist inactive and D1 antag inactive.
Cc1cc(C)cc(NC(=S)N2CCN(C(=O)c3ccco3)CC2)c1 was read as D1 PAM inactive, TRHR enhancer inactive, D1 ag inactive, TRHR agonist inactive and D1 antag -38.7.
`Cc1nn(C)c(C(=O)NNC(=S)NCc2ccccc2)c1Cl` gave D1 PAM inactive, TRHR enhancer 39, D1 ag inactive, TRHR agonist inactive and D1 antag -32.
For Cc1ccc2c(c1)C(c1ccncc1)=NNC(c1ccc(F)cc1)=N2 the results were D1 PAM inactive, TRHR enhancer inactive, D1 ag inactive, TRHR agonist inactive and D1 antag -39.
For Cc1ccc(S(=O)(=O)Nc2ccc(Cl)cc2)cc1NC(=O)c1cc2c(s1)CCCC2 the results were D1 PAM inactive, TRHR enhancer 32, D1 ag inactive, TRHR agonist inactive and D1 antag inactive.
COCCN(C(=O)COC(=O)c1cc2c(s1)CCCC2)c1c(N)n(Cc2ccccc2)c(=O)[nH]c1=O was read as D1 PAM inactive, TRHR enhancer inactive, D1 ag inactive, TRHR agonist inactive and D1 antag inactive.
`CCN(CC)CCNC(=O)c1ccc2c(=O)n3nc(Nc4cccc(Cl)c4C)sc3nc2c1` gave D1 PAM inactive, TRHR enhancer inactive, D1 ag inactive, TRHR agonist inactive and D1 antag -55.9.
Cc1ccc(NC(=O)c2oc3ccc(S(=O)(=O)N4CCC5(CC4)OCCO5)cc3c2C)c(C)c1 was read as D1 PAM inactive, TRHR enhancer inactive, D1 ag inactive, TRHR agonist inactive and D1 antag inactive.
COc1ccc(OC(C)C(=O)Nc2ccc([N+](=O)[O-])cc2)cc1 (stereo not drawn) was read as D1 PAM inactive, TRHR enhancer inactive, D1 ag inactive, TRHR agonist inactive and D1 antag -44.4.
`COCCNC(=O)c1ccc(-n2c(-c3ccccc3)cc3c2CCCCC3)cc1` gave D1 PAM inactive, TRHR enhancer inactive, D1 ag 39, TRHR agonist inactive and D1 antag inactive.
Screening Cc1cc(OCC(=O)NC2CCCCC2)ccc1Cl returned D1 PAM inactive, TRHR enhancer inactive, D1 ag inactive, TRHR agonist inactive and D1 antag inactive.
Screening O=S(=O)(Cc1ccccc1)N1CCN(c2ncccn2)CC1 returned D1 PAM inactive, TRHR enhancer inactive, D1 ag inactive, TRHR agonist inactive and D1 antag -50.8.
For CC1=C(c2ccc(C(C)C)cc2)S(=O)(=O)N=C1N1CCN(c2ccccc2F)CC1 the results were D1 PAM inactive, TRHR enhancer inactive, D1 ag inactive, TRHR agonist inactive and D1 antag inactive.
For O=C(Nc1nnc(-c2ccc3c(c2)CCCC3)o1)C1CCCCC1 the results were D1 PAM inactive, TRHR enhancer inactive, D1 ag inactive, TRHR agonist inactive and D1 antag -46.
For COc1ccc(/C=C/C(=O)NC(=S)NCC2CCCO2)cc1 (stereo not drawn) the results were D1 PAM inactive, TRHR enhancer inactive, D1 ag inactive, TRHR agonist inactive and D1 antag -47.6.
